Experimental data from PubChem BioAssay (NCATS).
Activity calls are given as the source filed them. Calls follow the shape of the dose curve; as a rule, active = well fitted activation curve with a large enough effect; inconclusive = small, poorly fitted or top-dose-only effect; inactive = flat fitted curve, though single readings scatter.

Assay: Cellular Toxicity (caspase-3) N2a (AID 665);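 also: compound exposure lasted 16 h at 37 °C before readout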
Details: N2a cells, luminescence, normalized: DMSO 0%, 10 µM staurosporine 100%; series mostly up to 92.2 µM; caspase-3 activation: at the top concentration
Excerpt: NIH Chemical Genomics Center [NCGC]
NIH Molecular Libraries Screening Centers Network [MLSCN]
National Institutes of Environmental Health Sciences [NIEHS]
National Toxicology Program [NTP]
We have developed a 1536-well cell-based assay for quantitative high throughput screening (qHTS) against a number of cell lines to determine in vitro caspase 3/7 activity of small molecules. This particular assay uses the N2a cell line which is derived from mouse neuroblastoma.
NCGC Assay Protocol Summary:
The Caspase-Glo 3/7 assay (Promega) is a homogeneous method to measure caspase-3 and caspase-7 activities in cultured cells. The quantitation of caspase 3/7 activity is based on the cleavage of a peptide-aminoluciferin substrate. After caspase cleaves the substrate the free aminoluciferin is liberated and serves as the substrate of luciferase, which generates the light. The luminescent signal is proportional to the amount of caspase 3/7 activity present.
Using the Caspase-Glo 3/7 assay, the amount of caspase 3/7 activity was measured in the N2a cells with complete culture medium following compound treatment for 16 hours. The assay was performed in opaque white 1536-well plates. In the screen, staurosporine and doxorubicin were used as positive controls. Library compounds were measured for their ability to cause the activation of caspase 3/7 in the cell line, as reflected by an increase in luminescence signal, in a concentration-dependent manner. Data were normalized to the controls for basal activity (DMSO only) and 100% stimulation (10 uM staurosporine). AC50 values were determined from concentration-response data modeled with the standard Hill equation.
qHTS protocol for caspase 3/7 assay in mouse N2a cell line
[Step] [Parameter] [Value] [Description]
1. Reagent; 5 uL; 1500 mouse N2a cells/well
2. Time; 5 hr; 37 °C incubation
4. Controls; 23 nL; doxorubicin 7 pM to 100 uM & staurosporine 1.4 pM to 20 uM
5. Time; 16 hr; 37 °C incubation
6. Reagent; 5 uL; Caspase-Glo 3/7 reagent
7. Time; 1 hr; Room Temperature
8. Detection; Luminescence; Viewlux plate reader
Keywords: caspase 3/7, apoptosis, mouse N2a cell line, luminescence, NTPHTS, NTPHTS_NCGC, NIEHS, EPA, DSSTox, MLSMR, MLSCN, NIH Roadmap, qHTS, NCGC

SMILES	caspase-3 activation
Cc1cc2nc(N)sc2cc1C	-18.2% (inactive)
c1ccc2ncccc2c1	-0.24% (inactive)
NC(=O)c1ccc([N+](=O)[O-])cc1	-0.646% (inactive)
CC(=O)OC1CC(C)OC(C)O1 (stereo not given)	0.23% (inactive)
CC/C=C/C/C=C/C/C=C/CCCCCCCC(=O)OCC	-11.2% (inactive)
Cc1ccccc1OCC1CO1 (stereo not given)	-4.87% (inactive)
CN(C)c1ccc(C(=N)c2ccc(N(C)C)cc2)cc1	5.18% (inactive)
CC(C)S	0.0811% (inactive)
CCCCCCN	-2.08% (inactive)
O=C1OC(=O)c2ccccc21	-2.19% (inactive)
CCCCCCc1ccc(-c2ccc(C#N)cc2)cc1	1.98% (inactive)
CC(=O)CC(=O)Nc1ccccc1	-1.42% (inactive)
c1cc2c3c(c1)ccc1cccc(c13)C2	-1.4% (inactive)
CCNC(=S)NCC	-2.53% (inactive)
C=Cc1cccc(C)c1	-0.985% (inactive)
C/C=C1/C(=O)C[C@H]2[C@@H]3CCC4=CC(=O)CC[C@]4(C)[C@H]3CC[C@]12C	-3.17% (inactive)
O=[N+]([O-])c1cc(Cl)c(Cl)c(Cl)c1Cl	7.72% (inactive)
Brc1cc(Oc2cc(Br)c(Br)c(Br)c2Br)c(Br)c(Br)c1Br	-1.04% (inactive)
C=CC(C)(O)CCCC(C)CCCC(C)CCCC(C)C (stereo not given)	-0.693% (inactive)
O=C1c2ccccc2C(=O)C1(O)O	-5.13% (inactive)

SMILES	caspase-3 activation
Oc1cc(Cl)cc(Cl)c1Cl	1.23% (inactive)
CCCCC(CC)COCCCN (stereo not given)	-1.55% (inactive)
CCOC(=O)C1OC1c1ccccc1 (stereo not given)	-1.86% (inactive)
O=CC(=O)c1ccccc1	-0.246% (inactive)
COc1ccc([N+](=O)[O-])cc1N	-2.04% (inactive)
Nc1ccc(N=Nc2ccccc2)c(N)c1	-19% (inactive)
O=[N+]([O-])c1cccc(I)c1	-0.559% (inactive)
Oc1c(Cl)cc(Cl)c(Cl)c1Cl	-1.09% (inactive)
CC(=O)c1ccc(Cl)c(Cl)c1Cl	-2.27% (inactive)
C=CC(=O)CC	-1.79% (inactive)
CC(C)(C)C(=O)C1C(=O)c2ccccc2C1=O	-6.8% (inactive)
COc1cc(-c2ccc(N=C=O)c(OC)c2)ccc1N=C=O	-5.85% (inactive)
O=C=Nc1ccc(Cl)c(Cl)c1	14.2% (inactive)
Cc1ccc(S(N)(=O)=O)cc1	2.22% (inactive)
Cc1cccnc1	-3.99% (inactive)
Cc1ccc(N)cc1[N+](=O)[O-]	-3.12% (inactive)
O=[N+]([O-])c1cc(N(CCO)CCO)ccc1NCCO	-6.23% (inactive)
Cc1ccc2ccc3cccc4ccc1c2c34	2.31% (inactive)
CCCCC(CC)COP(=O)(OCC(CC)CCCC)OCC(CC)CCCC (stereo not given)	-4.25% (inactive)
CCN(CC)c1ccc2c(C)cc(=O)oc2c1	-0.529% (inactive)
